This is an account of results in PubChem BioAssay (EPA / NIEHS).

For assay [1], the target named is human Adenosine A2a Receptor (AdoRA2a), ADORA2A (gene 135) (UniProt P29274). The assay is described as follows: NVS_GPCR_hAdoRA2a: NovaScreen (NVS) G Protein-Coupled Receptor Assay for human Adenosine A2a Receptor (AdoRA2a) (AID 2283256). In a few lines:
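Cell-free radioligand binding on membranes from HEK293 expressing the receptor; competitive displacement read 1.5 h after dosing by filter-based scintillation counting. Primary screen in duplicate at 25 uM; actives followed in concentration series, with DMSO as baseline.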

Assay [2] concerns the target human Adenosine A1 Receptor (AdoRA1), ADORA1 (gene 134) (UniProt P30542). Briefly: NVS_GPCR_hAdoRA1: NovaScreen (NVS) G Protein-Coupled Receptor Assay for human Adenosine A1 Receptor (AdoRA1) (AID 2283254). In a few lines: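 Hum. cortical membranes + radioligand, cmpd 1 h; filtration, scintillation count. Readout = decrease vs DMSO. Primary 25 uM dup; hits → conc. series.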

For assay [3], the target named is Muscarinic acetylcholine receptor M2 (Homo sapiens) (UniProt P08172). Briefly: NVS_GPCR_hM2: NovaScreen (NVS) G Protein-Coupled Receptor Assay for human Muscarinic, M2 Receptor (AID 2283273). In outline: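 CHO membrane prep, radioligand + test compound, 1 h; filtration, scintillation count. Screen 25 uM duplicate → conc. series for actives. Readout: decrease in binding vs DMSO control.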
Chain of Muscarinic acetylcholine receptor M2 (Homo sapiens) (P08172 whole entry, looked up): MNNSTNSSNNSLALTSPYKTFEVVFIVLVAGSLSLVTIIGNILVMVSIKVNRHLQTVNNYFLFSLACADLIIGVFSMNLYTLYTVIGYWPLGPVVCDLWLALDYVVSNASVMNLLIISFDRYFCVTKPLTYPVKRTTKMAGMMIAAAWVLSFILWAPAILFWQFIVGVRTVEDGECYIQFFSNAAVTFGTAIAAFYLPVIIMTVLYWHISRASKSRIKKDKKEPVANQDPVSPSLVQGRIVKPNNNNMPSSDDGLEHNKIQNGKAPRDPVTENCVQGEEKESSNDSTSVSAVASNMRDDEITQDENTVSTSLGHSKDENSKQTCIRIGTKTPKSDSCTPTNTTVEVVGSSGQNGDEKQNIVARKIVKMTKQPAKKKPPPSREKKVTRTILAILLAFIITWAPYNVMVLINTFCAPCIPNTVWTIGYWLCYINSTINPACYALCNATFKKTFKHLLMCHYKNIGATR

The target in assay [4] is sheep Cyclooxygenase-1 (Cox1), PTGS1 (gene 443551) (UniProt P05979). Briefly: NVS_ENZ_oCOX1: NovaScreen (NVS) Enzymatic Assay for sheep Cyclooxygenase-1 (Cox1) (AID 2283239).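 Note: actives reduce cyclooxygenase activity so potencies are for inhibitors.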 In outline: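 Native ovine seminal vesicle protein serves as enzyme source in this biochemical assay. Colorimetric signal is recorded 0.66 h after chemical addition, and decreases versus the DMSO control define activity.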
Chain of sheep Cyclooxygenase-1 (Cox1), PTGS1 (gene 443551) (P05979 whole entry, looked up): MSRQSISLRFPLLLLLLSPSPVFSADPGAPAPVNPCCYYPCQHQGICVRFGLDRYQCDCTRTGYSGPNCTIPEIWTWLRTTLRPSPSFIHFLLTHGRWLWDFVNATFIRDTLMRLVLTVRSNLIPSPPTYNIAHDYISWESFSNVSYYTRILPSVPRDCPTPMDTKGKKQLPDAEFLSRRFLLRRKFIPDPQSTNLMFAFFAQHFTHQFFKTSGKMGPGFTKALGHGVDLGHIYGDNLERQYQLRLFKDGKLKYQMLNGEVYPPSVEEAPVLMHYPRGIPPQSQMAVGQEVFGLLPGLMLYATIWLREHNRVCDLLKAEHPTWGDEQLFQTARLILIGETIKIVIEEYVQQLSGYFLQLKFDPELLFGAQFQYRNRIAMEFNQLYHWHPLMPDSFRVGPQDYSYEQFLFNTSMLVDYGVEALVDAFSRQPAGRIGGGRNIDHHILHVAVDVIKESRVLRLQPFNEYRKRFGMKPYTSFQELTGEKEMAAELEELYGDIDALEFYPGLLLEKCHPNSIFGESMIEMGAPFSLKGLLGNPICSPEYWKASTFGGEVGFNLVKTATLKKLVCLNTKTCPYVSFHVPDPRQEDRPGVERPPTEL

Assay [5] addresses D(1A) dopamine receptor (Homo sapiens) (UniProt P21728). Briefly: NVS_GPCR_hDRD1: NovaScreen (NVS) G Protein-Coupled Receptor Assay for human Dopamine Receptor D1 (DRD1) (AID 2283269). In outline: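 HEK293-derived receptor preparation; radioligand competitive displacement; 1 h; filtration + scintillation counting. DMSO = negative control/baseline. Primary: 25 uM, duplicate; secondary: concentration–response for actives.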

For assay [6], the target named is human Opioid Receptor Mu (Opiate Mu), OPRM1 (gene 4988) (UniProt P35372). The assay is described as follows: NVS_GPCR_hOpiate_mu: NovaScreen (NVS) G Protein-Coupled Receptor Assay for human Opioid Receptor Mu (Opiate Mu) (AID 2283290).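 Note: hits lower bound tracer signal versus DMSO meaning displacement of the ligand.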 In outline:
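CHO-derived receptor protein, cell-free; radioligand displacement, filtration + scintillation counting, read at 2.5 h. DMSO = negative control/baseline. Primary: 25 uM single conc, duplicate; secondary: concentration series.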

The target in assay [7] is guinea pig Opioid, Kappa 1 Receptor (OpiateK), OPRK1 (gene 100135587) (UniProt P41144). Briefly: NVS_GPCR_gOpiateK: NovaScreen (NVS) G Protein-Coupled Receptor Assay for guinea pig Opioid, Kappa 1 Receptor (OpiateK) (AID 2283252).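 Note: radioligand displacement from kappa opioid receptor in guinea pig cerebellar membranes; active means reduced radioligand binding relative to DMSO.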 In outline:
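Signal is scintillation counts of filter-trapped radioligand bound to guinea pig cerebellar membrane receptor, measured 2 hours post-dosing. Activity is loss of binding versus DMSO, first at 25 uM in duplicate, then as concentration series for actives.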

Assay [8] addresses human Thromboxane A2 Receptor (TXA2), TBXA2R (gene 6915) (UniProt P21731). The assay is described as follows: NVS_GPCR_hTXA2: NovaScreen (NVS) G Protein-Coupled Receptor Assay for human Thromboxane A2 Receptor (TXA2) (AID 2283282).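 Note: actives reduce bound radioligand signal relative to DMSO baseline.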 In a few lines:
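Biochem binding, human platelets, cell-free; competitive radioligand displacement; 1 h; filter radiodetection. 25 uM duplicate primary, conc. series secondary; DMSO neg. ctrl.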

Assay [9] deals with Sodium channel protein type 1 subunit alpha (Rattus norvegicus) (UniProt P04774). The assay is described as follows: NVS_IC_rNaCh_site2: NovaScreen (NVS) Ion Channel Assay for rat Sodium Channel, Site 2 (NaCh) (AID 2283322).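 Note: hit means loss of radioligand binding signal relative to DMSO so AC50 marks displacement.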 In a few lines: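 Membranes: rat forebrain. Format: competitive radioligand displacement, filter separation, scintillation readout, 1 h exposure. Primary screen in duplicate at 25 uM; actives retested in concentration series.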

Assay [10] deals with human Neurokinin, NK2 Receptor, TACR2 (gene 6865) (UniProt P21452). The assay is described as follows: NVS_GPCR_hNK2: NovaScreen (NVS) G Protein-Coupled Receptor Assay for human Neurokinin, NK2 Receptor (AID 2283278).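 Note: actives reduce bound radioligand signal relative to DMSO baseline.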 In a few lines: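 Filter-based scintillation counting measured radioligand bound to receptor extracted from CHO cells, 4 hours after compound addition. Chemicals screened first at 25 uM in duplicate, with actives retested in concentration series relative to DMSO.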
Chain of human Neurokinin, NK2 Receptor, TACR2 (gene 6865) (P21452 whole entry, looked up): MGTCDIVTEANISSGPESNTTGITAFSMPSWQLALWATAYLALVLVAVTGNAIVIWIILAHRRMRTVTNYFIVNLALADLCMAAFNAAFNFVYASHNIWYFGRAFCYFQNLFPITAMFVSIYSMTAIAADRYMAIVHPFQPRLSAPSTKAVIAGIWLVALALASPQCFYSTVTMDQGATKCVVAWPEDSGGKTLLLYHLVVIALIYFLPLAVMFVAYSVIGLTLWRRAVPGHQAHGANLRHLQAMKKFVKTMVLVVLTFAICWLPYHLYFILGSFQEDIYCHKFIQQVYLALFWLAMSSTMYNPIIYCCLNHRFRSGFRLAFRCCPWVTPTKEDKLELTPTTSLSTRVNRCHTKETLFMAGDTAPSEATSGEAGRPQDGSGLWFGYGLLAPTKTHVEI

Assay [11] addresses rat Neonicotinoid receptor (NNR), Chrna7 (gene 25302) (UniProt Q05941). Briefly: NVS_LGIC_rNNR_BungSens: NovaScreen (NVS) Ligand-Gated Ion Channel Assay for rat Neonicotinoid receptor (NNR) (AID 2283315). In a few lines:
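Radioligand displacement binding on rat cortical membranes, 2.5 h incubation, filtration and scintillation counting. Loss of specific binding fitted relative to DMSO.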

Results filed as inconclusive are left out. Active and inactive are the calls of the source. Rule for the calls: active = hit-call score of the fitted dose curve at least 0.9, where 1 is the maximum; inconclusive = response in the unintended direction; inactive = score below 0.9.

Chain of human Thromboxane A2 Receptor (TXA2), TBXA2R (gene 6915) (P21731 whole entry, looked up): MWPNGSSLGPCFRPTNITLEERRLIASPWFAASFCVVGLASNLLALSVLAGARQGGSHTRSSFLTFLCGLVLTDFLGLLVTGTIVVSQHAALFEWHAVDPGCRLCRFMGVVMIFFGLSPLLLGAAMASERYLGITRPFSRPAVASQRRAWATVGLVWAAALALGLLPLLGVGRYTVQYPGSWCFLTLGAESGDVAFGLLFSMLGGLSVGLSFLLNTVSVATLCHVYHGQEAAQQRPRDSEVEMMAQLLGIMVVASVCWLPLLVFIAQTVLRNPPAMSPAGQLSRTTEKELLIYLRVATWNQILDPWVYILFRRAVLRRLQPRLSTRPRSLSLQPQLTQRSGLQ
Chain of human Adenosine A2a Receptor (AdoRA2a), ADORA2A (gene 135) (P29274 whole entry, looked up): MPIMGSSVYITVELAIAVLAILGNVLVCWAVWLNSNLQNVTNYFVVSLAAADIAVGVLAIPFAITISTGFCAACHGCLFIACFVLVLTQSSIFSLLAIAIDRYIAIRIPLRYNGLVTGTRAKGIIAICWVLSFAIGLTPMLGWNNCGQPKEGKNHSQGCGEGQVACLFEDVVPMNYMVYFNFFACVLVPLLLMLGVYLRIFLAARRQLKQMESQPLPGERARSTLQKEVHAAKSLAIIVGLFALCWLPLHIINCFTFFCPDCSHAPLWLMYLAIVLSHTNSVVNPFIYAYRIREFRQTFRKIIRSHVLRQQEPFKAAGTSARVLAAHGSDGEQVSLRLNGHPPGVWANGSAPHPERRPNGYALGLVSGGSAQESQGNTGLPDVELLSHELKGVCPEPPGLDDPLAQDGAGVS
Chain of guinea pig Opioid, Kappa 1 Receptor (OpiateK), OPRK1 (gene 100135587) (P41144 whole entry, looked up): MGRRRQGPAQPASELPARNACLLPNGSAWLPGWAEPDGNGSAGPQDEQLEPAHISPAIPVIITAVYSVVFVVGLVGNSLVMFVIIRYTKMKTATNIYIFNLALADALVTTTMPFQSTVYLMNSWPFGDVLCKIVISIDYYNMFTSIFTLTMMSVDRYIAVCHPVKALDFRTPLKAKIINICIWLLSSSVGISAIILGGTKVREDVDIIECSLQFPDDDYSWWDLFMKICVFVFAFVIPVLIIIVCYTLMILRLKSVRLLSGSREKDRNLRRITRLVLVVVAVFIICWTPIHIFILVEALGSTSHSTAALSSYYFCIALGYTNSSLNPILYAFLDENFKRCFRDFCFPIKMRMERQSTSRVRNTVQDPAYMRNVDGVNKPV
Chain of D(1A) dopamine receptor (Homo sapiens) (P21728 whole entry, looked up): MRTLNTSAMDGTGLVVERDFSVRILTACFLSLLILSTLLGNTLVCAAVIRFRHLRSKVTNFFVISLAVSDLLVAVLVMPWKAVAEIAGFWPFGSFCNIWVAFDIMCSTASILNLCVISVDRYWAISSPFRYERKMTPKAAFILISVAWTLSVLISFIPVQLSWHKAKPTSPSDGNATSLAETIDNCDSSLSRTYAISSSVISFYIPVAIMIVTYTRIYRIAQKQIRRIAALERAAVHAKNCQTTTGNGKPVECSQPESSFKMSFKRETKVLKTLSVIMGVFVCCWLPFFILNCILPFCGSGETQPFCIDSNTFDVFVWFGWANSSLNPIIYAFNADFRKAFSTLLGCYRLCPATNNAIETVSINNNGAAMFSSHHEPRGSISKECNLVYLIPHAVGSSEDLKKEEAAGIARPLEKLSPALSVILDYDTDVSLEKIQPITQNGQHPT
Chain of human Opioid Receptor Mu (Opiate Mu), OPRM1 (gene 4988) (P35372 whole entry, looked up): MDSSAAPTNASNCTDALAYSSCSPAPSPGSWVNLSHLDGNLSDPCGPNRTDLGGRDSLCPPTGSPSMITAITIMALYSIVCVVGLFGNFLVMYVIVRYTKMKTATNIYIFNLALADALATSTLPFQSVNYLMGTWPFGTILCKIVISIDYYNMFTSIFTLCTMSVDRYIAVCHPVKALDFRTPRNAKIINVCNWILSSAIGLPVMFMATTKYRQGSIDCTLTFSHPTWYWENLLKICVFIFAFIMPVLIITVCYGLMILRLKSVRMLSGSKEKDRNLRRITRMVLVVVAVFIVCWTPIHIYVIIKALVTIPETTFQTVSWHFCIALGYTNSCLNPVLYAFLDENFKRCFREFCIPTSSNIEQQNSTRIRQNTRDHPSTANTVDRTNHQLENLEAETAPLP
Chain of human Adenosine A1 Receptor (AdoRA1), ADORA1 (gene 134) (P30542 whole entry, looked up): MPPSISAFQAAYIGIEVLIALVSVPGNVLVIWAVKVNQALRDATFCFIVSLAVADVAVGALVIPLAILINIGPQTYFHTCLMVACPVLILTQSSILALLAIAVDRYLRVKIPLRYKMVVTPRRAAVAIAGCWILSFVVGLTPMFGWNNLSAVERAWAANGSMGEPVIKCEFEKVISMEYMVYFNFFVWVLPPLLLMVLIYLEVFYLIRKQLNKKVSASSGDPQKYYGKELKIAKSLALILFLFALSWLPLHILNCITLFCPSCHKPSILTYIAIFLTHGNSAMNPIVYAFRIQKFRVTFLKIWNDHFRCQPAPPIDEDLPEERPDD
Chain of rat Neonicotinoid receptor (NNR), Chrna7 (gene 25302) (Q05941 whole entry, looked up): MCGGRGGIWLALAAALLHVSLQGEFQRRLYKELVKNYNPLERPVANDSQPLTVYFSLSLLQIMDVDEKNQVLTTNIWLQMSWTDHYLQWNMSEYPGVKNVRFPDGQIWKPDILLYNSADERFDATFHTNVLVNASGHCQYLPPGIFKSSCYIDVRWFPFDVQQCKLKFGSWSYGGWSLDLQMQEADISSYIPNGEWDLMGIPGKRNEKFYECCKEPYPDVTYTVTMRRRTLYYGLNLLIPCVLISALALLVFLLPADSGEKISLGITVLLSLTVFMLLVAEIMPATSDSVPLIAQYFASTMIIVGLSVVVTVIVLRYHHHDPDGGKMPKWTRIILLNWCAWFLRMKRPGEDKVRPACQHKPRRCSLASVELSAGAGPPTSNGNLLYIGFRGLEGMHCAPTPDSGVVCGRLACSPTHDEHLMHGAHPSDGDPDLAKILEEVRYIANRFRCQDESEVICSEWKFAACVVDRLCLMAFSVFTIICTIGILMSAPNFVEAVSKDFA

Turning to `Nc1ccc(Cl)c([N+](=O)[O-])c1`, the compound was called inactive in [1].

Turning to `C=C(C)C(=O)OCC(CC)(COC(=O)C(=C)C)COC(=O)C(=C)C`, the AC50 in assay [2] and in [3] was 24.6 µM (active) throughout.

As to `c1ccc2[nH]cnc2c1`, the result in assay [4] was inactive.

As to `ClC(c1ccccc1)(c1ccccc1)c1ccccc1`, the compound was called inactive in assay [1], in assay [5] and in assay [6].

For the compound `CCCCN(CCCC)C(=O)N(CCCC)CCCC`, the compound was classed as inactive in [3].

As to `c1ccc(CCc2ccccc2)cc1`, the result in assay [4] was inactive.

Take `COc1ccc(CCN2CCC(Nc3nc4ccccc4n3Cc3ccc(F)cc3)CC2)cc1`: in assay [7], the compound was called inactive. Further, the values for the AC50 in assay [3], in assay [8] and in assay [9] were 3.04 µM (active), 0.227 µM (active) and 0.115 µM (active), respectively.

In the case of `CN(C)C(=O)Nc1ccc(Oc2ccc(Cl)cc2)cc1`, the AC50 – broadly, the concentration at which the activity in the assay is half-maximal – in [4] was 25 µM (active). Also, the compound was called inactive in assay [10] and in [8].

As to `CC(C)CC(C)CC(O)CC(C)C` (stereo not given), the outcome in assay [8] was inactive.

For the compound `C=CC(C)C#N` (stereo not given), in [11], the call was inactive.

As for `CCCCC(CC)COC(C)=O` (stereo not given), the result in assay [9] was inactive.

On to `CC=Cc1ccc(OC)c(OC)c1`, for which the result in [9] was inactive.
